System: Vero E6 infected with SARS-CoV-2
Assay: inhibition of SARS-CoV-2 cytopathic effect; higher = more antiviral protection, active = above 15
Settings: 48 h

Measured: inhibition of SARS-CoV-2 cytopathic effect

CO[C@H]1C[C@H](O[C@@H]2/C(C)=C/C[C@@H]3C[C@@H](C[C@]4(CC[C@H](C)[C@@H](C5CCCCC5)O4)O3)OC(=O)[C@@H]3C=C(C)/C(=N/O)[C@H]4OC/C(=C\C=C\[C@@H]2C)[C@]43O)O[C@@H](C)[C@@H]1O [selamectin]
inactive: 1 nM -1.61% | 8.33 nM 0.4% | 100 nM -0.73% | 833.33 nM 2.72%
active: 10000 nM 16.1%

Cc1cccc(CN2CCN(C(c3ccccc3)c3ccc(Cl)cc3)CC2)c1 (stereo not given) [meclizine]
inactive: 1 nM 4.53% | 8.33 nM 3.44% | 100 nM 2.18% | 833.33 nM 4.25% | 10000 nM 3.46%

CC(=O)N(C)c1cccc(-c2ccnc3c(C(=O)c4cccs4)cnn23)c1 [indiplon]
inactive: 1 nM 2.87% | 8.33 nM 0.82% | 100 nM 4.78% | 833.33 nM 4.31% | 10000 nM 0.34%

O=C(NCNC(=O)NC1C(=O)NC(=O)N1CO)NC1C(=O)NC(=O)N1CO (stereo not given) [imidurea]
inactive: 1 nM -0.15% | 8.33 nM 0.45% | 100 nM -1.76% | 833.33 nM -1.38% | 10000 nM 0.38%

O=C(c1ccc(-c2ccc(Cl)cc2)o1)N(Cc1ccccn1)c1ccc(N2CCNCC2)cc1
inactive: 1 nM -2.64% | 8.33 nM 1.12% | 100 nM -0.23% | 833.33 nM -1.66%
active: 10000 nM 43.8%

CN(C)Cc1cccc(N=C(c2ccccc2)c2c(O)[nH]c3cc(C(=O)N(C)C)ccc23)c1
inactive: 1 nM 1.09% | 8.33 nM 1.08% | 100 nM 1.9% | 833.33 nM -0.95% | 10000 nM -4.44%

Oc1c(I)cc(I)c(O)c1I [riodoxol]
inactive: 1 nM 0% | 8.33 nM 0.37% | 100 nM -0.65% | 833.33 nM -2.42% | 10000 nM -0.9%

CC(C)(O)CC(=O)O [beta-hydroxy-beta-methylbutyrate]
inactive: 1 nM 3.1% | 8.33 nM -2.04% | 100 nM -6.91% | 833.33 nM -3.9% | 10000 nM -3.42%

O=c1oc(-c2ccc(C(F)(F)F)cc2)nn1Cc1cc(Cl)ccc1O
inactive: 1 nM -2.43% | 8.33 nM -1.09% | 100 nM 3.13% | 833.33 nM 3.7% | 10000 nM 13.8%

COc1nc(C)nc(Cl)c1NC1=NCCN1 [moxonidine]
inactive: 1 nM -0.54% | 8.33 nM 1.98% | 100 nM -1.9% | 833.33 nM -2.44% | 10000 nM -1.74%

Cc1cc(Oc2ccc3nc(COc4ccc(CC5SC(=O)NC5=O)cc4)n(C)c3c2)cc(C)c1N (stereo not given) [efatutazone]
inactive: 1 nM -0.56% | 8.33 nM 2.28% | 100 nM 0.7% | 833.33 nM 0.08% | 10000 nM -0.83%

COc1ccc2[nH]cc(C3=CCNCC3)c2c1
inactive: 1 nM 1.62% | 8.33 nM -0.77% | 100 nM 0.86% | 833.33 nM -2.22% | 10000 nM -3.05%

O=C(Nc1ccc([N+](=O)[O-])cc1O)Nc1ccccc1Br
inactive: 1 nM 0.2% | 8.33 nM -0.25% | 100 nM -0.6% | 833.33 nM 0.15% | 10000 nM -2.06%

CN1[C@@H]2CC[C@H]1C[C@@H](OC(c1ccc(F)cc1)c1ccc(F)cc1)C2 [3-alpha-bis-(4-fluorophenyl)-methoxytropane]
inactive: 1 nM 0.13% | 8.33 nM 1.33% | 100 nM -2.46% | 833.33 nM -1.34% | 10000 nM -5.09%

Cc1ccc(S(=O)(=O)NCl)cc1 [chloramine-T]
inactive: 1 nM 1.46% | 8.33 nM 3.35% | 100 nM 1.32% | 833.33 nM 0.02% | 10000 nM -5.13%

C[C@@H]1CC[C@@]2(OC1)O[C@H]1C[C@H]3[C@@H]4CC=C5C[C@@H](O[C@@H]6O[C@H](CO)[C@@H](O[C@@H]7O[C@@H](C)[C@H](O)[C@@H](O)[C@H]7O)[C@H](O)[C@H]6O[C@@H]6O[C@@H](C)[C@H](O)[C@@H](O)[C@H]6O)CC[C@]5(C)[C@H]4CC[C@]3(C)[C@H]1[C@@H]2C [dioscin]
inactive: 1 nM -2.63% | 8.33 nM 0.88% | 100 nM -2.63% | 833.33 nM 0.22% | 10000 nM -12.2%

Cc1cccc(C(C)c2c[nH]cn2)c1C (stereo not given) [medetomidine]
inactive: 1 nM 0.12% | 8.33 nM -1.31% | 100 nM -1.87% | 833.33 nM -1.95% | 10000 nM -1.68%
